Screening results (PubChem BioAssay)
The list is not random: actives were taken first. Their share in the collection is about 9.3%.
ELG1 repair inh: qHTS screen for small molecules that inhibit ELG1-dependent DNA repair in human embryonic kidney (HEK293T) cells expressing luciferase-tagged ELG1. Potency, µM (doses to about 46.1 µM), for the others: at the top dose activity change, negative = inhibition, usual class: inhibitors. 330,000 tested, 2.3% active. AID 504467, 2011. HEK293T ELG1-luciferase reporter, luminescence, 16 h; DNA damage induced by 5-fluorouridine; further: on the % scale 0 is the no-effect control and ±100 the full control effect; nearly all actives have a fitted effect of over 55% in size
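Luminescence from the luciferase reporter, measured 30 min after ONE-Glo reagent at room temperature, was the read-out. Beforehand, 2,000 cells per well were exposed for 16 hr at 37 °C to 5-fluorouridine together with compound or vehicle.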
Rab9 prom act: qHTS Assay for Rab9 Promoter Activators; AID 485297, 2010; 320,000 tested, 2.8% active; Potency, µM (highest dose often 9.22 µM), for inactives: at the highest dose activation, negative = inhibition, most hits filed as activators; Huh7 Rab9 promoter-luciferase reporter, luminescence, 24 h; further: % of control where 0% means no effect; nearly all actives have a fitted effect of over 60% in size
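Cells were plated at 1500 per well in reduced-serum medium with 10% FBS and left 2 h. Compound in DMSO was then added for 24 h at 37 °C. Reporter signal was read by luminescence after 10 min with luciferase detection reagent.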
NPC1 promoter act: qHTS Assay for NPC1 Promoter Activators. Potency, µM (series often up to 9.22 µM), inactives show top-dose activation, actives largely listed as activators. Huh7 NPC1 promoter luciferase reporter, 24 h. 320,000 tested, 2.4% active. AID 485313, 2010; further: % of control where 0% means no effect; nearly all actives have a fitted effect of over 60% in size
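Luminescence from an NPC1 promoter-driven luciferase reporter in stably transfected Huh7 cells was measured after 24 h compound treatment at 37 °C, followed by 10 min ambient incubation with luciferase detection reagent.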
ELG1 genotox: qHTS screen for small molecules that induce genotoxicity in human embryonic kidney (HEK293T) cells expressing luciferase-tagged ELG1; HEK293T ELG1-luciferase reporter, luminescence, 16 h; AID 504466, 2011; 330,000 tested, 1.3% active; Potency, µM (highest dose often 46 µM), inactives show at the highest dose activity change, positive = activation, most hits filed as activators; further: % of control where 0% means no effect; nearly all actives have a fitted effect of over 60% in size
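Genotoxicity was scored as increased ELG1-luciferase reporter signal, measured by ONE-Glo luminescence (30 min, room temperature). Compound or vehicle exposure of the HEK293T reporter cells lasted 16 hr at 37°C.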
SMN2 splice up: qHTS Assay for Enhancers of SMN2 Splice Variant Expression; AID 1458, 2008; 210,000 tested, 2.8% active; HEK293 SMN2-luciferase splicing reporter, luminescence, 30-36 h; Potency, µM (top dose mostly 46.1 µM), for inactives: at the highest dose activity change, positive = activation, actives largely listed as activators; further: % of control where 0% means no effect; nearly all actives have a fitted effect of over 55% in size
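HEK293 cells carry an SMN2 […]–luciferase reporter in which exon 7 inclusion puts luciferase in frame. Cells were plated 10-12 h before compound addition, then incubated 30-36 h at 37C. ONE-Glo luminescence was read; sodium butyrate at 4.5 mM final served as control.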
FLuc counter: qHTS profiling assay for firefly luciferase inhibitor/activator using purifed enzyme and Km concentrations of substrates (counterscreen for miR-21 project). 360,000 tested, 6.9% active. Luciferin 4-monooxygenase (Photinus pyralis), P08659. purified FLuc, Km substrates, luminescence inhibition. Potency, µM (top dose mostly 57.5 µM), inactives show at the top dose activity change, negative = inhibition, usual class: inhibitors. AID 588342, 2011;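 further: plate controls were vehicle for no effect and reference inhibitor for full effect; nearly all actives have a fitted effect of over 55% in size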
Target sequence (P08659 whole entry, looked up): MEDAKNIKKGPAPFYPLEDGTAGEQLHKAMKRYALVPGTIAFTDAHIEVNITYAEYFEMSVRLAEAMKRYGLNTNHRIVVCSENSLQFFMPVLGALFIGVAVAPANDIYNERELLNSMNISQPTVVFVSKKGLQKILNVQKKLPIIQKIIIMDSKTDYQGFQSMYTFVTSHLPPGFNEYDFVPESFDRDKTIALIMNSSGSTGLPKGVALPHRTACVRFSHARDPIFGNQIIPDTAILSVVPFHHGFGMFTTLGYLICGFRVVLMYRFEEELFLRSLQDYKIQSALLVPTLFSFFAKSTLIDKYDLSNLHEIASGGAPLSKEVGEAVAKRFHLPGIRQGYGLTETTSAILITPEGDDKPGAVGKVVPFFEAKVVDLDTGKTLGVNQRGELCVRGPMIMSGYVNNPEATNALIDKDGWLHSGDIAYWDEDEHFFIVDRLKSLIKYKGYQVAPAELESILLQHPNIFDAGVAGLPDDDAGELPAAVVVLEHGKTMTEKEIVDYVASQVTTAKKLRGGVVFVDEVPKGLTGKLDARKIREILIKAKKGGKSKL
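Purified P. pyralis luciferase, 10 nM final, with Km-level 10 uM D-luciferin and 10 uM ATP in 50 mM Tris acetate pH 7.5, 10 mM Mg acetate, 0.01% Tween-20, 0.05% BSA; 6-point qHTS titration about 60 µM downward; luminescence read.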
* hit, by the source's call; ? = inconclusive; / = no result given; [ ] = remark or other dose. The call rests on the fitted dose curve; in most records, active means well fitted curve in the direction sought with a large enough effect; inconclusive means small, poorly fitted or top-dose-only effect, or another doubt; inactive means no such curve, though single readings can be large; an effect the other way counts as inactive or inconclusive. Potency means the concentration at half of the fitted maximal effect.

SMILES	ELG1 repair inh	Rab9 prom act	NPC1 promoter act	ELG1 genotox	SMN2 splice up	FLuc counter
CCn1nc(C)c(Br)c1-c1nc(CS(=O)(=O)c2ccsc2)no1	16.8%	7.8%	12.1%	3.4%	/	-17.8%
Cc1ccc(NC(=O)c2cccc(NC(=O)CC3SC(N4CCCCC4)=NC3=O)c2)nc1 (stereo unspecified)	-11.3%	29.2%	12.2%	-0.1%	/	10.7µM*
Cc1ccc(OCc2cc(C(=O)N3CCN(C4CCCC4)CC3)no2)cc1C	?	28.2%	3.2%	5.4%	/	?
COc1ccc(S(=O)(=O)N2CCC(C(=O)NCc3ccncc3)CC2)cc1OC	8.1%	-3.5%	-3.0%	1.3%	/	3.1%
CCc1ccc(NC(=O)c2ccc(F)c(S(=O)(=O)N3CCN(c4ccc(OC)cc4)CC3)c2)cc1	/	/	/	/	/	-2.0%
Cc1ccc(NC(=O)c2ccc3c(c2)OCCO3)nc1	?	0.355µM*	0.631µM*	?	/	1.35µM*
CCc1sc(C(=O)N2CCN(c3ncccn3)CC2)cc1Br	-0.2%	12.5%	2.7%	-3.1%	/	-0.1%
CCN(CC)C(=O)CSc1nnc(-c2c[nH]c3ccccc23)o1	?	14.3%	28.3%	10.0%	/	?
COc1ccc(NC(=S)NC(=O)C2CCC2)cc1	?	4.47µM*	?	?	/	16.9µM*
Cc1ccc(C)c(Nc2nn3c(=O)c4cc5c(cc4nc3s2)OCO5)c1	/	/	/	/	15.7%	?
O=C(NCCC1=CCCCC1)c1ccc([N+](=O)[O-])cc1	?	0.631µM*	1.12µM*	?	2.82µM*	5.36µM*
Cc1ccc(C)c(OCCC(=O)OCC(=O)c2c(N)n(C)c(=O)n(C)c2=O)c1	8.7%	-0.7%	-0.9%	-7.4%	/	-1.7%
COC(=O)[C@]1(C)N[C@H](CN(C)C(=O)Nc2ccc(Cl)cc2)[C@@H]2C(=O)N(C)C(=O)[C@@H]21	12.0%	/	/	1.7%	/	/
Cc1ccc(C(=O)Nc2ccsc2C(=O)O)cc1	?	0.447µM*	0.708µM*	23.1µM*	/	2.69µM*
CCCS(=O)(=O)Nc1cccc(-c2ccc3nnc(C)n3n2)c1	?	-1.5%	-8.9%	?	15.8µM*	0.6%
CC(C)[C@H]1C(=O)Nc2ccccc2N1C(=O)N[C@@H](Cc1ccccc1)C(=O)N[C@@H](Cc1ccccc1)C(=O)O	18.1%	-2.7%	-3.9%	-0.7%	/	2.4%
CCCC[C@H]1COCCS(=O)(=O)N1Cc1cccc([N+](=O)[O-])c1	24.9%	-2.3%	1.2%	0.8%	/	-1.8%
CCOc1ccc(CCNC(=O)c2ccc(C)c(-n3c(C)nc4cccnc43)c2)cc1OCC	/	/	/	/	/	4.3%
Cc1ccc(-c2cc(C(=O)O)n(Cc3ccccc3)n2)cc1	/	/	/	/	-20.3%	?
COc1ccccc1NC(=O)NCC1(N(C)C)CCCCC1	10.9%	4.4%	-3.3%	4.1%	/	-0.4%
Cc1cc(/C=N/NC(=O)c2cccc(F)c2)c(C)n1-c1ccccc1	?	1.58µM*	3.16µM*	?	26.8%	1.2µM*
Cc1ccc(O)c(-c2cc3ccccc3[nH]2)c1	?	17.0%	20.9%	4.5%	12.1%	26.9µM*
COC(=O)CC1(c2ccccc2)C(=O)c2ccccc2C1=O	-0.3%	-0.3%	-2.0%	1.7%	-0.3%	6.0%
CCOc1ccc(Br)cc1C(=O)N/N=C/c1ccccn1	11.6µM*	-1.7%[1.84 µM]	-6.7%	-9.5%	/	-2.1%
CCOc1ccc(CNC(=O)C2CCN(c3nc4ccccc4nc3C(F)(F)F)CC2)cc1OC	/	/	/	/	/	-1.6%
SMILES	ELG1 repair inh	Rab9 prom act	NPC1 promoter act	ELG1 genotox	SMN2 splice up	FLuc counter
COc1ccc(C(=O)N/C(=C\c2cccc3ccccc23)C(=O)N2CCN(C)CC2)cc1	?	-2.2%	-3.4%	0.4%	/	6.3%
Cc1ccccc1-c1nnc(SCc2ccccc2F)o1	?	3.55µM*	3.16µM*	?	12.6µM*	1.9µM*
O=C(NCC1CC1)c1ccc2c3n(nc2c1)-c1ccccc1CO3	?	?	0.355µM*	?	/	0.477µM*
CCOc1ccc(-c2cn(-c3ccc(OC)cc3)c(SC)n2)cc1	?	3.98µM*	?	?	11.2µM*	5.36µM*
Clc1ccc(-n2ncc3c(N4CCCCCC4)ncnc32)cc1	?	-17.8%	-11.4%	0.146µM*	-101.2%	0.19µM*
CC[C@H](CO)Nc1nc(Nc2cccc(Cl)c2)c2ncn(C(C)C)c2n1	7.3µM*	-17.9%	-50.8%	-16.8%	/	-16.1%
Cn1c(=O)cc(OCCCC(=O)Nc2ccccn2)c2ccccc21	?	-6.7%	-4.6%	20.6µM*	21.0%	1.8%
O=C(Nc1ccc(-c2nc3cc(NC(=O)c4ccc(Cl)cc4)ccc3o2)cc1)c1ccc(Cl)cc1	/	/	/	/	/	-1.7%
COc1ccc(Nc2nc(-c3ccccc3)nc3ccccc23)cc1S(=O)(=O)N1CCOCC1	8.2µM*	-8.5%	0.4%	-14.4%	/	-2.6%
COc1ccc(-c2nnc(SCC(=O)NC3CCCCC3)o2)cc1	14.1%	2.2%	-5.9%	4.6%	/	?
Cc1ccc2nc(-c3ccccc3)cc(C(=O)N(C)CC(=O)Nc3ccccc3Br)c2c1	?	-0.6%	0.8%	-10.2%	/	16.9µM*
Cc1cccc(N2CCN(C(=O)C3CCN(S(=O)(=O)c4cn(C)cn4)CC3)CC2)c1C	/	/	/	/	/	-6.0%
O=C(NCCOCCn1c(=O)oc2ccccc21)Nc1ccc(F)cc1	/	/	/	/	-8.5%	3.4%
Cn1/c(=N/NC(=O)c2ccccc2F)sc2ccccc21	?	2.82µM*	?	?	?	15.1µM*
COc1cc(/C=N/NC(=O)CCn2c3ccccc3c3ccccc32)cc(OC)c1OC	18.4µM*	-5.0%	-4.5%	-0.3%	-13.2%	1.6%
Cc1cc(C)cc(C(=O)NC(CC(N)=O)c2ccc(N3CCCCCC3)c([N+](=O)[O-])c2)c1 (stereo unspecified)	-8.5%	-2.0%	-2.3%	-0.3%	/	2.0%
Cc1cc(-c2ccc(C(=O)O)s2)cnc1N	?	?	?	?	12.6µM*	12µM*
